Data as given in PubChem BioAssay AID2314 (National Center for Advancing Translational Sciences (NCATS), 2010).
Hit rate of the full screen: of about 300,000 compounds, about 37,000 (12%) were called active. The list comes from a sample in which actives are over-represented; it also holds similar structures and randomly drawn compounds. A number with no mark means an inactive call. No stated cut-off is given here; in the data, active means max response mostly above about 13% (no sharp cut-off); inactive means mostly below about 14%.

Assay: Cycloheximide Counterscreen for Small Molecule Inhibitors of Shiga Toxin; further: read at 38.3 µM for the half of the compounds with a filed dose; 0% is about no effect
Conditions: cell reporter, cycloheximide protein synthesis inhibition counterscreen; stronger effect = higher value

SMILES | max response
FC(F)(F)c1ccc(CN2C[C@@H]3C(c4ccccc4)C4(c5ccccc5)CC3(C4)[C@H]2c2ccccc2)cc1 (stereo partly drawn) | -2.46%
CCc1c(C)nc(N)n2c(SCC(=O)NC3CCCCC3)nnc12 | 11.5%
COc1cc2c(cc1OC)CC1(CCCCC1)N=C2 | -2.87%
CCc1ccc(NC(=O)CC2C(=O)NCCN2C(=S)Nc2ccccc2)cc1 (stereo not drawn) | 5.14%
O=C(c1[nH]ncc1-c1ccc(Cl)cc1)C1CO1 (stereo not drawn) | 16.3%
CCC(Cc1ccccc1)NS(=O)(=O)c1ccc2c(c1)NC(=O)CS2 (stereo not drawn) | 0.995%
COc1ccccc1-n1cnc2cc(NS(=O)(=O)c3ccccc3)ccc21 | 33.5% (active)
Cc1ccc2c(=O)oc(N(C)C)nc2c1 | -3.11%
COCCn1c(C)cc(C2=NNC(=Nc3ccc(F)cc3)SC2)c1C | 31.2% (active)
O=C(/C=C/c1ccc(OCc2c(F)cccc2Cl)cc1)N1CCOCC1 | 27.3% (active)
COc1ccc(CCNC(=O)CCCCCNC(=O)N2CCn3c2nc2ccccc23)cc1OC | -1.5%
CC1C/C(=N/NC(=O)c2cccs2)CC(C)(C)C1 (stereo not drawn) | 32.2% (active)
C/C=C/c1ccc(OCC(O)CN2CCCCCCC2)c(OC)c1 (stereo not drawn) | 9.28%
CC(=O)Oc1ccccc1C(=O)Nc1ncc([N+](=O)[O-])s1 | 29.9% (active)
COc1ccc(S(=O)(=O)NCC(=O)NC2CC2)cc1OC | -2.51%
COCCCN1C(=O)C(=O)/C(=C(/O)c2ccc(S(=O)(=O)N3CCOCC3)cc2)C1c1ccc(F)cc1 (stereo not drawn) | -2.34%
Cc1ccccc1N1CC(c2nc3ccccc3[nH]2)CC1=O (stereo not drawn) | -2.15%
CNC(=O)/C(C#N)=C/c1c(F)cccc1Cl | 15.7% (active)
COc1ccc(S(=O)(=O)N2CCN(C(=O)NC3CCCCC3)CC2)cc1 | 1.04%
CCC(=O)c1cn(CCOc2ccccc2OC)c2ccccc12 | 3.68%
COc1ccc(C2NC(=O)c3ccccc3N2)cc1 (stereo not drawn) | 19.8% (active)

SMILES | max response
Cc1ccc(C2NC(C(=O)O)CS2)cc1 (stereo not drawn) | 1.34%
COC(=O)c1ccc(OC(=O)c2nn(C)cc2Cl)c(OC)c1 | 8.01%
CC(=O)c1ccc(S(=O)(=O)N(C)CCCC(=O)N(C)Cc2ccccc2F)cc1 | 2.54%
COc1ccc(NC(=O)NCCN2CCN(c3ccc(C)cc3)CC2)c(Cl)c1 | -1.67%
Cc1cc(N2C(=O)C(O)=C(C(=O)c3ccc(C)o3)C2c2ccc(OCc3ccccc3)cc2)no1 (stereo not drawn) | -0.599%
O=C(Nc1ccccc1)c1ccc(NC(=O)c2cccs2)cc1 | -4.38%
O=C(NCCc1c[nH]c2ccccc12)C(=O)NCC1CCCO1 (stereo not drawn) | -2.43%
CC(=O)NC(CC(=O)Nc1cccc(S(=O)(=O)N2CCCC2)c1)c1ccccc1 (stereo not drawn) | -2.18%
Cc1cc(C)n(-c2cc(Oc3ccccc3)ncn2)n1 | 21.7%
O=c1c2ccccc2nc(/C=C/c2ccc(F)cc2)n1-c1ccccc1O | 6.44%
CCOC(=O)C(Cc1ccccc1)NC(=O)CCC(=O)c1ccc(OC)cc1 (stereo not drawn) | -1.47%
CC(CO)NCC12CC3CC(CC(C3)C1)C2 (stereo not drawn) | -1.89%
CCOc1ccc(/C(O)=C2\C(=O)C(=O)N(c3ccc(OC)cc3)C2c2ccccc2[N+](=O)[O-])cc1 (stereo not drawn) | 45.2% (active)
Cc1ccc(NC(=S)N(CCN(C)C)Cc2cccs2)cc1C | -3.5%
OC(c1ccc(Cl)cc1)C(CN1CCOCC1)c1ccccc1 (stereo not drawn) | -2.76%
COc1ccc(C(=O)NC2CC(C)(C)NC(C)(C)C2)cc1OC | -1.7%
COc1ccc(/C(C)=N/N2CCOCC2)c(O)c1 | 26.7% (active)
Cc1ccc(/C=N/NC(=O)COc2ccccc2-c2ccccc2)cc1 | -1.02%
COc1ccc(Nc2nc(=O)[nH]nc2C)cc1 | -2.63%
CCc1ccc(NC(=O)Cn2nnc(C(=O)NCc3ccc4c(c3)OCO4)c2N)cc1 | -3.61%
CC(=O)Nc1cccc(Nc2nc(-c3cccs3)nc3ccccc23)c1 | 13.3%

SMILES | max response
CC(C)CC(=O)NC(=S)NNC(=O)c1cccc([N+](=O)[O-])c1 | 4.5%
CN1CCN(S(=O)(=O)c2ccc(NC(=S)NC(=O)C3CC3)cc2)CC1 | 1.23%
O=C(Nc1cc(C(=O)Nc2ccc(S(=O)(=O)O)cc2)cc(C(=O)Nc2ccc(S(=O)(=O)O)cc2)c1)Nc1cc(C(=O)Nc2ccc(S(=O)(=O)O)cc2)cc(C(=O)Nc2ccc(S(=O)(=O)O)cc2)c1 | -6.6%
CC(C)(CNC(=O)Cc1ccc(Cl)cc1Cl)N1CCOCC1 | -3.1%
O=C(NCCc1ccc(Cl)cc1)C1CCCN1C(=O)NCc1ccccc1 (stereo not drawn) | -1.54%
COc1ccc(NC(=O)c2cc(-c3cc(OC)c(OC)c(OC)c3)nc3ccccc23)c(OC)c1 | -6.98%
Cc1cc(C(=O)COC(=O)c2cccs2)c(C)n1-c1c(C)n(C)n(-c2ccccc2)c1=O | 16.4%
Cn1cc(CCC(=O)NC2CC2)c2ccccc21 | -2.88%
COc1ccccc1CC(=O)Nc1ccc(F)cc1F | -2.45%
CC(C)c1ccc(Nc2nnc(SCC(=O)c3nnc(-c4ccccc4)o3)s2)cc1 | 23.6% (active)
CCS(=O)(=O)Nc1cccc(-c2cc(-c3ccccc3)c3cc(C)ccc3n2)c1 | -0.522%
COc1ccc(NC(=O)CCS(=O)(=O)c2cc3c(cc2Cl)NC(=O)CO3)cc1OC | -10.6%
Cc1cccc2nc(CNc3ccc(F)cc3)cn12 | 33.7% (active)
Cc1cnc(NC(=O)CSc2c(Cl)cccc2Cl)s1 | 5.96%
COc1cc(-c2n[nH]c(=S)n2Cc2ccccc2)cc(OC)c1OC | -3.31%
NS(=O)(=O)c1ccc2nc(NC(=O)C3=COCCO3)sc2c1 | 31% (active)
Fc1ccccc1/C=C1\CCCC2=C1Nc1ncnn1C2c1ccccc1F (stereo not drawn) | -5.33%
O=C(COC(=O)c1ccco1)NCc1ccc(Cl)cc1 | 4.34%
Cc1ccc(C)c(-n2nnnc2SCC(=O)c2c(N)n(C)c(=O)n(C)c2=O)c1 | -2.92%
CCOc1cc(C(=O)O)ccc1OCCOc1ccccc1 | -8.53%
O=C(NCc1ccco1)c1ccc(Cn2c(=O)c3sccc3n(Cc3ccc(F)cc3)c2=O)cc1 | 0.924%
